# FLuc modulator – qHTS profiling assay for firefly luciferase inhibitor/activator using purifed enzyme and Km concentrations of substrates (counterscreen for miR-21 project) | purified FLuc, Km substrates, luminescence inhibition | 360,000 compounds, 6.9% hits | Luciferin 4-monooxygenase (Photinus pyralis), P08659 | Potency, µM (series often up to 57.5 µM), for the others: at the highest dose activity change, negative = inhibition, actives largely listed as inhibitors;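 further: plate controls were vehicle for no effect and reference inhibitor for full effect; nearly all actives have a fitted effect of over 55% in size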
# Target sequence (P08659 whole entry, looked up): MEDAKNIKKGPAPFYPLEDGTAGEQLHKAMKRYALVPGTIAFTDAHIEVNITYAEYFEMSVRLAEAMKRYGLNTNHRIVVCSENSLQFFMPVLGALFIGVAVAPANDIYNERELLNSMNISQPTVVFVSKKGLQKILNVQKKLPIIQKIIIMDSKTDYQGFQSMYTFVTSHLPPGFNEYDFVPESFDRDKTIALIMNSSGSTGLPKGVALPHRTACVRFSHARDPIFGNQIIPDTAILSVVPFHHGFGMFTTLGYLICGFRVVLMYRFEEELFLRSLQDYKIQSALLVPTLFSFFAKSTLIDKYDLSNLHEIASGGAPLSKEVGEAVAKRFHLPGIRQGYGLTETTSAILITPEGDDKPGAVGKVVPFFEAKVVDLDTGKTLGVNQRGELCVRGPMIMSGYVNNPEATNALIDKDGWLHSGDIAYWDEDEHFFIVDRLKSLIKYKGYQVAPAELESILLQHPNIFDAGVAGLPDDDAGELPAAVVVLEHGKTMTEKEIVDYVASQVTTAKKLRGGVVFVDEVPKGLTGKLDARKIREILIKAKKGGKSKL
#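 Biochemical qHTS of compounds, final roughly 60 µM downward over six points, against 10 nM purified firefly luciferase using Km concentrations of substrates (10 uM D-luciferin, 10 uM ATP) in Tris acetate pH 7.5 buffer; luminescence output.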
# NPC1 prom act – qHTS Assay for NPC1 Promoter Activators; Huh7 NPC1 promoter luciferase reporter, 24 h; Potency, µM (doses to about 9.22 µM), inactives show top-dose activation, usual class: activators; 320,000 compounds, 2.4% hits; further: % of control where 0% means no effect; nearly all actives have a fitted effect of over 60% in size
#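 Luminescence read-out of NPC1 promoter-driven luciferase in stably transfected Huh7 cells; compounds delivered in DMSO and left 24 h at 37C, 5% CO2, qHTS titration format.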
# Rab9 prom act – qHTS Assay for Rab9 Promoter Activators | Huh7 Rab9 promoter-luciferase reporter, luminescence, 24 h | Potency, µM (top dose mostly 9.22 µM), inactives show top-dose activation, negative = inhibition, most hits filed as activators | 320,000 compounds, 2.8% hits; further: % of control where 0% means no effect; nearly all actives have a fitted effect of over 60% in size
#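 Huh7 reporter line, Rab9 promoter upstream of luciferase. Compound exposure 24 h at 37 °C in reduced-serum medium with 10% FBS. Read-out: luminescence.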
# SMN2 splice enh – qHTS Assay for Enhancers of SMN2 Splice Variant Expression | HEK293 SMN2-luciferase splicing reporter, luminescence, 30-36 h | Potency, µM (series often up to 46.1 µM), without a hit: top-dose activity change, positive = activation, most hits filed as activators | 210,000 compounds, 2.8% hits; further: % of control where 0% means no effect; nearly all actives have a fitted effect of over 55% in size
#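 HEK293 cells carry an SMN2 minigene-luciferase reporter in which exon 7 inclusion puts luciferase in frame. Cells were seeded at 2000 cells/well, attached for 10-12 hours, then exposed to compounds for 30-36 hours at 37C before ONE-Glo luminescence.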
# ELG1 repair inh – qHTS screen for small molecules that inhibit ELG1-dependent DNA repair in human embryonic kidney (HEK293T) cells expressing luciferase-tagged ELG1. 330,000 compounds, 2.3% hits. Potency, µM (highest dose often 46.1 µM), for inactives: top-dose activity change, negative = inhibition, most hits filed as inhibitors. HEK293T ELG1-luciferase reporter, luminescence, 16 h; DNA damage induced by 5-fluorouridine; further: on the % scale 0 is the no-effect control and ±100 the full control effect; nearly all actives have a fitted effect of over 55% in size
#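 DMSO vehicle served as the neutral condition. Each well held 2,000 cells given 5-fluorouridine plus compound; after 16 hr at 37 °C/5% CO2, ONE-Glo was added and luciferase measured 30 min later.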
# ELG1 genotox – qHTS screen for small molecules that induce genotoxicity in human embryonic kidney (HEK293T) cells expressing luciferase-tagged ELG1 | HEK293T ELG1-luciferase reporter, luminescence, 16 h | Potency, µM (series often up to 46 µM), for the others: at the top dose activity change, positive = activation, most hits filed as activators | 330,000 compounds, 1.3% hits | AID 504466, 2011; further: % of control where 0% means no effect; nearly all actives have a fitted effect of over 60% in size
#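 16 hr compound incubation (37 °C, 5% CO2) of HEK293T cells carrying luciferase-tagged ELG1; luciferase then measured by ONE-Glo luminescence after 30 min at RT.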
# Numbers without * were called inactive; ? = inconclusive; nt = not tested or not shown. Sampled rows, rich in hits. Any-hit rate of the full collection: about 9.2%. The call rests on the fitted dose curve; in most records, active means well fitted curve in the direction sought with a large enough effect; inconclusive means small, poorly fitted or top-dose-only effect, or another doubt; inactive means no such curve, though single readings can be large; an effect the other way counts as inactive or inconclusive. Potency means the concentration at half of the fitted maximal effect.
SMILES,FLuc modulator,NPC1 prom act,Rab9 prom act,SMN2 splice enh,ELG1 repair inh,ELG1 genotox
COC(=O)[C@@H](N)CS,-3%,-1%,1%,-4%,11%,-3%
CC(=O)c1ccc(NC(=O)CSc2nccn2Cc2ccco2)cc1,17µM*,nt,nt,nt,nt,nt
COc1ccc(NC(=O)c2ccc(Cl)nc2)cc1S(=O)(=O)N1CCCCC1,2%,-3%,-8%,-25%,23µM*,-15%
COc1cccc(/C=C/c2ccccn2)c1O,3µM*,1.3µM*,2.8µM*,nt,?,7.3µM*
O=C(CCCOc1ccccc1)Nc1ccc2c(c1)OCCO2,12µM*,1%,3%,nt,?,?
Cc1cc(Cl)ccc1N=c1ssnc1Cl,?,0%,-1%,-23%,16µM*,-23%
CCOC(=O)c1cc(-c2ccccc2)n(CCCC(=O)Nc2cccc(Cl)c2C)c1C,0%,nt,nt,nt,nt,nt
CC(/C=N\NC(=O)Cn1cncn1)=C/c1ccc(C(C)C)cc1,?,13%,16%,nt,?,11%
CCOc1cc(N2CCOCC2)c(OCC)cc1NCC(=O)N1CCN(Cc2ccccc2)CC1,-2%,-1%,-4%,nt,8.2µM*,-1%
CC1=NN(c2ccc(Br)cc2)C(=O)/C1=C/c1cccs1,7.6µM*,25%,28%,-22%,?,-3%
O=C(N/N=C/c1ccc(-n2ccnc2)cc1)c1cccs1,12µM*,?,?,nt,?,?
COc1ccccc1S(=O)(=O)Cc1ccc(C(=O)N2CCOCC2)o1,0%,-2%,-2%,?,16%,3%
Cc1cccc(N2CCN(C(=O)C3CCN(S(=O)(=O)c4cccc5cccnc45)CC3)CC2C)c1 (stereo unspecified),2%,-2%,3%,-9%,18µM*,-11%
CCOC(=O)c1ccc(NC(=O)CSc2nccn2Cc2ccc(OC)cc2)cc1,1%,nt,nt,nt,nt,nt
CSc1ccccc1OCc1cc(C(=O)NCCn2ccnc2C)no1,2%,1%,4%,nt,-2%,-3%
O=C(N/N=C/c1cc([N+](=O)[O-])ccc1Cl)c1ccc2nc[nH]c2c1,1%,-8%,-6%,-19%,-26%,0%
Cc1ccc(-c2nnc(Cc3ccc([N+](=O)[O-])cc3)o2)cc1,-2%,?,2.2µM*,nt,?,?
Cc1ccc(NC(=O)/C=C/c2ccc(C)o2)c(C)c1,?,nt,nt,8%,nt,nt
Cc1ccc(Nc2nc(-c3ccncc3)cs2)cc1,0.95µM*,2.2µM*,1.3µM*,nt,?,?
Cc1cc(C)[n+]2[nH]c(N)c(N=Nc3ccccc3)c2n1,15µM*,9%,7%,nt,?,0%
CCCNC(=O)Cn1c(=O)c2cccn2c2cccnc21,-4%,nt,nt,nt,nt,nt
O=S(=O)(Nc1nc2ccccc2nc1NCc1ccco1)c1ccccc1,1%,-1%,-7%,14%,-13%,-7%
Cn1cc(CN2C[C@]3(C)C[C@H]2CC(C)(C)C3)c(-c2ccc3c(c2)OCCO3)n1,0%,-4%,0%,nt,-5%,6%
O=C1COc2ccc(C(=O)COc3ccc(Cl)cc3Br)cc2N1,?,2%,-3%,nt,-26%,-1%
COc1cc2c(cc1OC)n(CC(=O)c1cccc(Cl)c1)c(=O)n1nc(CCn3nc(C)cc3C)nc21,-3%,nt,nt,nt,nt,nt

# From PubChem
